Screening results (PubChem)
This is one part of a sample in which hits are shown more often than they occur.
ERG Ets-DNA blk – qHTS for Small Molecule Inhibitors of the ERG Ets/DNA interaction. Transcriptional regulator ERG (Homo sapiens), P11308. 370,000 tested, 0.028% active. fluorescence polarization, His-ERG Ets domain / labelled DNA. Potency, µM (titrated, usually from 76.9 µM), usual class: inhibitors; active = well fitted inhibition curve with a large enough effect in the polarisation, with a control signal flat; inconclusive = small, poorly fitted or top-dose-only effect, or effect the other way, or a change in a side signal; inactive = no such curve, though single readings can be large or run the other way; the % refers to the polarisation;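 also: polarization taken with two DNA probes labelled with fluorescein and Texas red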
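His-tagged ERG Ets domain (1 uM in the protein solution; 300mM KCl, 50mM Tris-HCl, 1mM EDTA, 1mM DTT, pH 7.5) received compound, then a probe mix of 5 nM fluorescein-DNA and 100nM Texas-615-DNA. Fluorescence polarization was read for both dyes.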
VP16 counter – VP16 counterscreen qHTS for inhibitors of ROR gamma transcriptional activity | Drosophila S2 Gal4-VP16 UAS-luciferase, luminescence, 20 h | Potency, µM (top dose mostly 53.6 µM), usual class: inhibitors | 310,000 tested, 3.5% active | AID 2546, 2010;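 also: Gal4-VP16 expression switched on by copper sulfate through the metallothionein promoter; nearly all actives have a fitted effect of over 50% in size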
a7 integrin act – qHTS for Activators of Integrin-Mediated Alleviation for Muscular Dystrophy | Potency, µM (top dose mostly 38.3 µM), most hits filed as activators | alpha7betagal myoblasts, beta-gal FDG fluorescence, 48 h | 350,000 tested, 0.064% active; also: nearly all actives have a fitted effect of over 60% in size
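alpha7betagal+/- myoblasts (passage 13, 250/well) treated 48 h at 37C with compounds at 1:260 dilution of DMSO stock. Lysed, then beta-galactosidase activity read as FDG fluorescence (ex 480/em 540) after 30 min, with pre-read for autofluorescence.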
RORgamma inh – qHTS for inhibitors of ROR gamma transcriptional activity | Drosophila S2 Gal4-RORgamma UAS-luciferase reporter, 20 h | Potency, µM (highest dose often 53.6 µM), hits mostly inhibitors | 310,000 tested, 5.4% active; also: nearly all actives have a fitted effect of over 60% in size
Target sequence (P51450 whole entry, looked up, the tested form may be a part): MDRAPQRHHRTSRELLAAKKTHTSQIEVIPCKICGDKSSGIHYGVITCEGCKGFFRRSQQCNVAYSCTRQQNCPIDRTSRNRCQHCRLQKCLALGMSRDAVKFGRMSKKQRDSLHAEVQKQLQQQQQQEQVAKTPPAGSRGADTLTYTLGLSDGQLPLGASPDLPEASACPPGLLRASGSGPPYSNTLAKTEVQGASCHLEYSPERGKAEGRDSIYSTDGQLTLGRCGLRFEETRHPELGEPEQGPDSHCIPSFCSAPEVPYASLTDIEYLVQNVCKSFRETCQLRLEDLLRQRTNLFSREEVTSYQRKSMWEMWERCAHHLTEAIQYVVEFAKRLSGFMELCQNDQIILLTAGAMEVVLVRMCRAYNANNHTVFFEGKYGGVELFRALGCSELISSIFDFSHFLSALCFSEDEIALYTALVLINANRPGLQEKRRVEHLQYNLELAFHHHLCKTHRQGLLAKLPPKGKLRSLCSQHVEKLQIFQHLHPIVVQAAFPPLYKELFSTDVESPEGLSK
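Schneider cells (Drosophila), stable Gal4 DBD–ROR gamma + UAS-luc; 1 hr cmpd preincubation; Cu2+ induction 700 uM final; 20 hr ambient; luminescence.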
Giardia kill – Small Molecules that selectively kill Giardia lamblia: qHTS; 340,000 tested, 0.15% active; Giardia lamblia trophozoite viability; AID 540267, 2011; activity change, % at 7.66 µM, hits read low; in the data active = activity change below about -80%; inconclusive = between about -30% and that limit;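 also: parasites exposed to compound for two days anaerobically before the ATP read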
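Each well holds 100 Giardia trophozoites and compound. After two days (48 hrs) at 37 deg C in anaerobic conditions, ATP is quantified by luminescence.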
Of the large screens only hits and unclear results are named; the others gave an inactive call. Unless noted, calls follow the shape of the dose curve; as a rule, active = well fitted curve in the direction sought with a large enough effect; inconclusive = small, poorly fitted or top-dose-only effect, or another doubt; inactive = no such curve, though single readings can be large; an effect the other way counts as inactive or inconclusive.

O=C(CCC(=O)OCC(=O)c1ccc(-c2ccccc2)cc1)Nc1cccc(Cl)c1	VP16 counter 13µM, RORgamma inh 7.1µM
CC1CCN(c2ccc(-c3ccc(NC(=O)C(F)(F)F)cc3)nn2)CC1	RORgamma inh 5.6µM, Giardia kill inconclusive
Cc1ccc(-n2c(=O)c3c4c(sc3n3c(=S)[nH]nc23)CCC4)cc1	a7 integrin act inconclusive, RORgamma inh 11.2µM
Cc1c2ccccc2c(C)c2c1ccc1ccccc12	VP16 counter inconclusive (no result: a7 integrin act)
CCc1c(C)nc2nncn2c1Nc1ccc(C)c(F)c1	none (no result: VP16 counter, a7 integrin act, RORgamma inh, Giardia kill)
COc1ccc(C)cc1NC(=O)CN1C(=O)COc2ccc(S(=O)(=O)N3CCCCC3)cc21	none
Cc1ccc(NC(=O)c2ccc(-n3nncc3-c3ccccc3)cc2)cc1	none (no result: ERG Ets-DNA blk, VP16 counter, a7 integrin act, RORgamma inh)
Cc1ccccc1/C=N/Nc1nc2ccccc2[nH]1	a7 integrin act inconclusive, RORgamma inh 7.1µM
Cc1ccc(-n2c3c(c(=O)[nH]c2=O)C(NC(=O)C(C)(C)C)(C(F)(F)F)C(=O)N3)cc1 (stereo not drawn)	none (no result: VP16 counter, a7 integrin act, RORgamma inh, Giardia kill)
Brc1csc(C=Nc2ccc3c(c2)OCCOCCOCCOCCO3)c1	none
O=C(NC(=S)Nc1ccccc1N1CCOCC1)c1ccc(-c2cc(Cl)ccc2Cl)o1	VP16 counter 2.5µM, RORgamma inh 0.89µM
CCc1ccc(NC(=S)N2CCC(NC(=O)c3ccccc3)CC2)cc1	none
CC(C)(C)c1ccc(NC(=S)NCc2cccs2)cc1	VP16 counter 10µM, RORgamma inh 7.1µM
CCOC(=O)CSc1nnc([C@H](CC(C)C)NC(=O)OC(C)(C)C)o1	RORgamma inh 13µM
O=C(O)CNC(=S)N(Cc1ccccc1)Cc1ccccc1F	none
O=C(NN=Cc1ccc(O)cc1)c1ccccc1NS(=O)(=O)c1cccs1	none (no result: VP16 counter, RORgamma inh)
COCCCNC(=S)N1CCN(c2nc3ccccc3s2)CC1	RORgamma inh inconclusive
Cc1cccc(N2C(=O)CC(Sc3ncn[nH]3)C2=O)c1 (stereo not drawn)	RORgamma inh 13µM
Cc1ccc(-n2c(=S)[nH]c3sc4c(c3c2=O)CCC4)cc1	VP16 counter 3.55µM, RORgamma inh 1.12µM
CCOc1ccc(/C(CCC(=O)O)=N/NC(=S)NCCc2ccccc2)cc1	VP16 counter inconclusive, RORgamma inh 7.9µM
COc1ccc(OC)c(-c2csc(CCn3nc(C)cc3C)n2)c1	RORgamma inh 14µM
COc1cccc(C=Cc2nccc3ccccc23)c1OC	none (no result: ERG Ets-DNA blk, VP16 counter, RORgamma inh, Giardia kill)
COc1ccccc1CNc1ncncc1-c1ccccc1C(F)(F)F	none (no result: ERG Ets-DNA blk, a7 integrin act, Giardia kill)
O=C1C(Cl)=C(Nc2ccc3cn[nH]c3c2)C(=O)c2ccccc21	VP16 counter inconclusive, RORgamma inh 7.1µM
CC(C)(C)NC(=S)N/N=C/c1cccnc1	VP16 counter 10µM, RORgamma inh 5.6µM
Cc1cccc(-c2n[nH]c(=S)n2C)c1	VP16 counter inconclusive, RORgamma inh inconclusive
CCCn1c(C(O)c2ccc(C)cc2)nc2ccccc21 (stereo not drawn)	VP16 counter inconclusive, RORgamma inh 2.8µM
COCCN(C)Cc1cn(-c2ccc(F)cc2F)nc1-c1ccccc1C	VP16 counter inconclusive, RORgamma inh 6.3µM
Cc1nn(-c2ccc(C(=O)Nc3nnc(C4CC4)s3)cc2)c(C)c1Cl	none
CC1Oc2ccccc2N(CC(=O)NC2CCCCC2)C1=O (stereo not drawn)	none
O=S(=O)(Cc1cc(N2CCOCC2)nc(-c2ccccn2)n1)c1ccccc1	RORgamma inh 15.8µM
CCNC(=S)NNC(=O)c1cc(C)nc2ccccc12	VP16 counter inconclusive, RORgamma inh inconclusive
C=CCOc1ccc(CNn2cn[nH]c2=S)cc1OC	none (no result: ERG Ets-DNA blk)
CC(C)(C)c1ccc(S(=O)(=O)N2CCN(CC(=O)NC(=O)NC3CCCCC3)CC2)cc1	none (no result: VP16 counter, RORgamma inh)
COc1ccc(/C=C/C(=O)c2ccc(OC)cc2OC)cc1	none
CCN(CC)S(=O)(=O)c1ccc(C(=O)Nc2cc(C)on2)cc1	none
CCOc1ccc(NC(=O)C(=O)NCCc2ccccc2)cc1	none (no result: VP16 counter, a7 integrin act, RORgamma inh, Giardia kill)
CN(C)c1ccc(C(=O)/C=C/c2ccc(Br)cc2)cc1	RORgamma inh inconclusive
